Measured values taken from the supplement of paper PMC11732987, “Enantioselective OTUD7B fragment discovery through chemoproteomics screening and high-throughput optimisation” (Communications Chemistry, 2025).

What was measured:
Test in all cases: log2 ratio of Biotin-Ahx-Ub-VS probe labelling (fragment/DMSO); higher = less target engagement (more negative = stronger competition), active = hit call of the paper (q ≤ 0.05, log2 ratio ≤ -1)
Details in all cases: compound concentration: 200 uM; treatment time: 3 h
USP9X = USP9X (UniProt Q93008)
Outline: (§1)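 Labelled DUBs from HEK293T lysate were NeutrAvidin-enriched, digested with LysC and trypsin, and run by diaPASEF LC-MS/MS. Before that, each 495 µg sample in Tris/CHAPS/IGEPAL buffer with protease inhibitors was treated in triplicate with fragment at 200 µM or vehicle for 3 h, then with Biotin-Ahx-Ub-VS at 0.5 µM final for 1 h. Values are average log2 ratios of fragment over vehicle by unpaired t-test, based on global-median-normalised Spectronaut label-free quantities from proteins with ≥2 unique peptides.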

UniProt O00487 = target: UniProt O00487
Outline: as §1

UniProt O00507 = target: UniProt O00507
Outline: as §1

UniProt P51784 = target: UniProt P51784
Outline: as §1

UniProt Q5T2D3 = target: T1, UniProt Q5T2D3
T1 sequence (whole entry): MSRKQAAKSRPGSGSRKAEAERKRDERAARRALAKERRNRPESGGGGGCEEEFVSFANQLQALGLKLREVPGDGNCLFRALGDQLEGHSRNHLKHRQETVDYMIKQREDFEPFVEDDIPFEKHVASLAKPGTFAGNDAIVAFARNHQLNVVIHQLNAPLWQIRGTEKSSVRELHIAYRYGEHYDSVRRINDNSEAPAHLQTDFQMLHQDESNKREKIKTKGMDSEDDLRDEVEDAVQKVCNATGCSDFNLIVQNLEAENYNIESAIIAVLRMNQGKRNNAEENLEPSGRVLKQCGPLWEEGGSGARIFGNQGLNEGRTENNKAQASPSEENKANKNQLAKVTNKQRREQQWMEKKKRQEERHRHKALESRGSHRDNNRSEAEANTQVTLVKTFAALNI
Outline: as §1

UniProt Q8TE49 = target: T2, UniProt Q8TE49
T2 sequence (whole entry): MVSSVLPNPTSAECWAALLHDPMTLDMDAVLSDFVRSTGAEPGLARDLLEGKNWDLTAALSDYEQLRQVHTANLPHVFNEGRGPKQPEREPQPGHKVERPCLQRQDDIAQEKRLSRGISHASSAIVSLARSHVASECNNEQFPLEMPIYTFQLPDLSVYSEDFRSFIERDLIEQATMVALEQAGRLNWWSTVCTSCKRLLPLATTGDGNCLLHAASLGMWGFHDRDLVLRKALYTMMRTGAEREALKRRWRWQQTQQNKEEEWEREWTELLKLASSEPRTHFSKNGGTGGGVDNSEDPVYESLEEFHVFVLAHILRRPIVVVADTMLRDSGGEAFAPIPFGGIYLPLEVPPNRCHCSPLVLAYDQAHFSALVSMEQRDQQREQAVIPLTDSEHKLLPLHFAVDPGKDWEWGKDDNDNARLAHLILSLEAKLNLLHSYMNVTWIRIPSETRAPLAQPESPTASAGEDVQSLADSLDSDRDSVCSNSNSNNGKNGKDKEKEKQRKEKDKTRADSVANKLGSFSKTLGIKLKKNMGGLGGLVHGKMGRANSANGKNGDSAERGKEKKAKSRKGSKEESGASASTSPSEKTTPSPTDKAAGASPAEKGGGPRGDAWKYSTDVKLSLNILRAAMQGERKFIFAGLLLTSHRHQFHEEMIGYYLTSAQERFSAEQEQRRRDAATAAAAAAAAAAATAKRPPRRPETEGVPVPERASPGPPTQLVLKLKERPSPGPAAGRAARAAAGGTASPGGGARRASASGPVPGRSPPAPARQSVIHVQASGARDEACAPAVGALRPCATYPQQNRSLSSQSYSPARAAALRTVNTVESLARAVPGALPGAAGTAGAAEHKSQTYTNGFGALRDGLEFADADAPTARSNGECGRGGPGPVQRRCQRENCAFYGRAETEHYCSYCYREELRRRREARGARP
Outline: as §1

UniProt Q9P2H5 = target: T3, UniProt Q9P2H5
T3 sequence (whole entry): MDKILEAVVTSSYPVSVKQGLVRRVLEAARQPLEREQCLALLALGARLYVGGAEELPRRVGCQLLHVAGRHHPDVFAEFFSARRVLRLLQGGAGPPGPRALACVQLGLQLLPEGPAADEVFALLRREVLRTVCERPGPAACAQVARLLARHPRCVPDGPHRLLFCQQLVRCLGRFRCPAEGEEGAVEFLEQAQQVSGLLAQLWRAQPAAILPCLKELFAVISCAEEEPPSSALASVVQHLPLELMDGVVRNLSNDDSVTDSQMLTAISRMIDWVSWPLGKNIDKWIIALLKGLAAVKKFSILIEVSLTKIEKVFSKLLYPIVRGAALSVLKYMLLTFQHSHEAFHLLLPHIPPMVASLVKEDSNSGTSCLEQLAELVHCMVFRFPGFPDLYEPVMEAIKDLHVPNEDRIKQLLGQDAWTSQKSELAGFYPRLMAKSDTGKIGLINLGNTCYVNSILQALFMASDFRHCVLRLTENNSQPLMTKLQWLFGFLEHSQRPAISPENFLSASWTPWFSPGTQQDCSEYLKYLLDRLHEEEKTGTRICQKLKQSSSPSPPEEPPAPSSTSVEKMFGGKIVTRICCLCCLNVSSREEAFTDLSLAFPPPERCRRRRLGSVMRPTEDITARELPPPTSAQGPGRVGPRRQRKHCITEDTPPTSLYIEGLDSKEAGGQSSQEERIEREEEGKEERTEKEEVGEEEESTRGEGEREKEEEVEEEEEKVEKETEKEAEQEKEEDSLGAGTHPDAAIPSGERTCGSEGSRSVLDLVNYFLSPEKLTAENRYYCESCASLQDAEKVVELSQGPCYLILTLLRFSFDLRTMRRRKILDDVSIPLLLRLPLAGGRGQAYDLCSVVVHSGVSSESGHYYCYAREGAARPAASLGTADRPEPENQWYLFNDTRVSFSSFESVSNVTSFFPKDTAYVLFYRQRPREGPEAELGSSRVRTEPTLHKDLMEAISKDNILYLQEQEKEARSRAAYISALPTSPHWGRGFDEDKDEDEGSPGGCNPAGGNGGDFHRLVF
Outline: as §1

UniProt Q9UGI0 = target: T4, UniProt Q9UGI0
T4 sequence (whole entry): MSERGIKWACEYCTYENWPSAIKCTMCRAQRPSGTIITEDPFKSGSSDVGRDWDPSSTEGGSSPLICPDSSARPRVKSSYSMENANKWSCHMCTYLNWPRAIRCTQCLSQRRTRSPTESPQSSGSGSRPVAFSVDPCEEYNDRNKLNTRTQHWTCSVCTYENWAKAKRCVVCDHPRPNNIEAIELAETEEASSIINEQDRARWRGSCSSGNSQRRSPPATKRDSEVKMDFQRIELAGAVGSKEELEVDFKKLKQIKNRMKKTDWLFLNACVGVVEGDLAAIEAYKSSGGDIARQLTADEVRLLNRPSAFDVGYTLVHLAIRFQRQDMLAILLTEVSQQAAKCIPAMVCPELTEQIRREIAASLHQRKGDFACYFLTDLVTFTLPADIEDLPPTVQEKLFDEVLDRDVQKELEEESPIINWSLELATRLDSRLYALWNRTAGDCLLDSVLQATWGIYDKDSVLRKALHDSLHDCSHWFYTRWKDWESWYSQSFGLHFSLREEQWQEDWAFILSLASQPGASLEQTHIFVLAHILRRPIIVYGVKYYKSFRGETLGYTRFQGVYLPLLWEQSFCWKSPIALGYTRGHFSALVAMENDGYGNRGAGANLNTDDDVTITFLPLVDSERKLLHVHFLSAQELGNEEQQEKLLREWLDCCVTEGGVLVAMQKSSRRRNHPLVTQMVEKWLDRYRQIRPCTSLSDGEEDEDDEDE
Outline: as §1

YOD1 = target: T5, YOD1 (UniProt Q5VVQ6)
T5 sequence (whole entry): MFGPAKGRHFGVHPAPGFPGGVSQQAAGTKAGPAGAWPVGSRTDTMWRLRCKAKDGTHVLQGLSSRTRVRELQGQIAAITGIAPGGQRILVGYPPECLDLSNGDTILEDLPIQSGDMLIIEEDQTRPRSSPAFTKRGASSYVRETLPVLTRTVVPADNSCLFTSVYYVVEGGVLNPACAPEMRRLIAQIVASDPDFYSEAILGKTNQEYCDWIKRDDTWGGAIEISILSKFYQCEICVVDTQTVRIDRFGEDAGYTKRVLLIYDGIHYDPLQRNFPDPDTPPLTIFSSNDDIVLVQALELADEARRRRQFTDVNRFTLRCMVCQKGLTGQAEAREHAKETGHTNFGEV
Outline: as §1

Measured: log2 ratio of Biotin-Ahx-Ub-VS probe labelling

UniProt O00487, sequence (O00487 whole entry): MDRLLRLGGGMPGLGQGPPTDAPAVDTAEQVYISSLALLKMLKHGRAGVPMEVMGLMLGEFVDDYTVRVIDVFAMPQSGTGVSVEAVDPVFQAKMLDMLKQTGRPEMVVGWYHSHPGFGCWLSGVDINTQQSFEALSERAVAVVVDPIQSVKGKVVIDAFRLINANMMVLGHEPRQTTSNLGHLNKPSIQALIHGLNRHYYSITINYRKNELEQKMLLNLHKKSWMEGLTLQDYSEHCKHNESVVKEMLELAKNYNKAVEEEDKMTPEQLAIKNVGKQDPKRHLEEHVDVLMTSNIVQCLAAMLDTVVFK
USP9X, sequence (Q93008 whole entry, the tested form may be a part): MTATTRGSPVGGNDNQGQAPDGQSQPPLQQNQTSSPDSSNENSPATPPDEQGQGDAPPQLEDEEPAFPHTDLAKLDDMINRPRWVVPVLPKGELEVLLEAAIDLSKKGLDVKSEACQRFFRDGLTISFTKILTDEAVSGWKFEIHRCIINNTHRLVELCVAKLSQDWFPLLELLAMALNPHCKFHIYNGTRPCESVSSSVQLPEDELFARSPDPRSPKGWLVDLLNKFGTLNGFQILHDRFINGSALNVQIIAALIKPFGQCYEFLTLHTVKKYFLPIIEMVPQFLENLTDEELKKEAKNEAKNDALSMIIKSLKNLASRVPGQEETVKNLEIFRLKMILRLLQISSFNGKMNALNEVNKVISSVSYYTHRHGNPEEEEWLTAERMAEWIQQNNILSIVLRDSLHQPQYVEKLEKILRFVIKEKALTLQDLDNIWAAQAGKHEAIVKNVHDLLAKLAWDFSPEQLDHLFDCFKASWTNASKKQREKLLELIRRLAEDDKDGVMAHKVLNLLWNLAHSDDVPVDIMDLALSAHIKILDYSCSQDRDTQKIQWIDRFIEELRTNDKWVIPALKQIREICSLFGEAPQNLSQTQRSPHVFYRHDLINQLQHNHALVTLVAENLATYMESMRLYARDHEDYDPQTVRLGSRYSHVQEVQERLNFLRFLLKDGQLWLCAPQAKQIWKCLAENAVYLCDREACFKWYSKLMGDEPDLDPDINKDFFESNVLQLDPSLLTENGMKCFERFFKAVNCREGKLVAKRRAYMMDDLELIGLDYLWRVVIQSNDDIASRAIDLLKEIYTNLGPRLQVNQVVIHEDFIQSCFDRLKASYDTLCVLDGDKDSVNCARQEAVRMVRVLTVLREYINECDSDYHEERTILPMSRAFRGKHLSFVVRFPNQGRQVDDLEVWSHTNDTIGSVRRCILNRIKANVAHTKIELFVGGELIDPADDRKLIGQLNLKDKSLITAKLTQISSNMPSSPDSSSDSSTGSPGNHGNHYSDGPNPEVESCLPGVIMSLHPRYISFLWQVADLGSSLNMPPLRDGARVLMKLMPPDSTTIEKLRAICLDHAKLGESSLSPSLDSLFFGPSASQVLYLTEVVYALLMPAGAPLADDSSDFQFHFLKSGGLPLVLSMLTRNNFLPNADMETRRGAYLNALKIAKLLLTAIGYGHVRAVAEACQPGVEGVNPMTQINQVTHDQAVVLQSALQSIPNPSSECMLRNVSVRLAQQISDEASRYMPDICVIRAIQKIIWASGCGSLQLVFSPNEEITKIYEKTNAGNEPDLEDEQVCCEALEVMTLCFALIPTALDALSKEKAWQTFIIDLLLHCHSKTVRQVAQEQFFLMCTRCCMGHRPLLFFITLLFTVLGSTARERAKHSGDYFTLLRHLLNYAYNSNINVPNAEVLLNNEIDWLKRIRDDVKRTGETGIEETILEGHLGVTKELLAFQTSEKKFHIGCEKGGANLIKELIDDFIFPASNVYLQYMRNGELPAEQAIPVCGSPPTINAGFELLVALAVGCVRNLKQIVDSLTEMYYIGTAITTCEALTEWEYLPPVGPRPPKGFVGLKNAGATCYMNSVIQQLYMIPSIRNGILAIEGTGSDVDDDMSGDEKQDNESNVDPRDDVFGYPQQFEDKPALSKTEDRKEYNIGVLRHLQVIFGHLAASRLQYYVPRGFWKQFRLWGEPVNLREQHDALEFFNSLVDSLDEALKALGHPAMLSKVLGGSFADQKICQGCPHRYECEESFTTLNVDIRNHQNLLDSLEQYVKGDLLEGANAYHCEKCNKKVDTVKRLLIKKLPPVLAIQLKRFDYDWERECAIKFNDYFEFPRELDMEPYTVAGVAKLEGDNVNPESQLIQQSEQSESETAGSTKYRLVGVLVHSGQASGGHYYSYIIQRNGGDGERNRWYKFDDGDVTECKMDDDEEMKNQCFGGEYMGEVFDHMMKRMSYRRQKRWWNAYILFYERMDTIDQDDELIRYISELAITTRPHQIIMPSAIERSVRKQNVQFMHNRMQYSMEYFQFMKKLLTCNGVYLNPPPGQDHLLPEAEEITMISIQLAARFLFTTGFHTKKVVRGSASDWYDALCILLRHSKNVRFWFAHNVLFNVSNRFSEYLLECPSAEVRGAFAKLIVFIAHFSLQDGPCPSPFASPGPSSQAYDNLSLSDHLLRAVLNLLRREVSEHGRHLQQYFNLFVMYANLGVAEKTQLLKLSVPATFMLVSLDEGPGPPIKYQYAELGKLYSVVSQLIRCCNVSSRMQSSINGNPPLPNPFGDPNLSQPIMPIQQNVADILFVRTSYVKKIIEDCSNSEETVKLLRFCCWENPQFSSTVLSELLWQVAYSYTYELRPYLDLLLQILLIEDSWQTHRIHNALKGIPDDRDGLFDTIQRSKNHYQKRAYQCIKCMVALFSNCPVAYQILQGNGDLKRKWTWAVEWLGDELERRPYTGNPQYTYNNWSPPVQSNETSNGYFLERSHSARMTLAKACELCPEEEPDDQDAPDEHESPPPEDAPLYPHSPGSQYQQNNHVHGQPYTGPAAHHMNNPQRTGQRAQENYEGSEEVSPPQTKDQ
UniProt P51784, sequence (P51784 whole entry): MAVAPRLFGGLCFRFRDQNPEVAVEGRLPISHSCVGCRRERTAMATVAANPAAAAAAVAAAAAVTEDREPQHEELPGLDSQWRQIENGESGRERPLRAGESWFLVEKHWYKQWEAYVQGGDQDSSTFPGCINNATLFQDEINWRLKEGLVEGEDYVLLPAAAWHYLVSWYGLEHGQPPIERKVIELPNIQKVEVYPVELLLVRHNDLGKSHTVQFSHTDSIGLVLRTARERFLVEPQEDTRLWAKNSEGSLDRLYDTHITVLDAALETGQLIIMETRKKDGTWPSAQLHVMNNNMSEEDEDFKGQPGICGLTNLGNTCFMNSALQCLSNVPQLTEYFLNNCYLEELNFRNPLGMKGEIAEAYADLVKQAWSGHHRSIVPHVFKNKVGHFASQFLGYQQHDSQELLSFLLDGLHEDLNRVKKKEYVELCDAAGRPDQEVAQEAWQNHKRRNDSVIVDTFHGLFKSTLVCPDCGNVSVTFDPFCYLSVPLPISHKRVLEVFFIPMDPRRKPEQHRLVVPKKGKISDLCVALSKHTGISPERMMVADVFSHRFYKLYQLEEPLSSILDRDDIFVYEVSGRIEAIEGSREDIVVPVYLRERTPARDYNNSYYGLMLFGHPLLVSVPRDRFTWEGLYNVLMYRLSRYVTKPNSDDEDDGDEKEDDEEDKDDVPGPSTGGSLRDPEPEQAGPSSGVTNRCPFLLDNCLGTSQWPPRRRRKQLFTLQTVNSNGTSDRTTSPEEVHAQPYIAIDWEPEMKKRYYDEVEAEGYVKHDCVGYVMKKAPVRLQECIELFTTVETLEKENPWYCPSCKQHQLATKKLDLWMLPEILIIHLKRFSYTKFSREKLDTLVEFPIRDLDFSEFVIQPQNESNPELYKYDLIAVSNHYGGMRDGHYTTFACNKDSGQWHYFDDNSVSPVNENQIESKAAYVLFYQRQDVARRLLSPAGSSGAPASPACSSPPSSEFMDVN

O=C(CCl)N1CCN(c2nc3ccccc3o2)CC1
inactive: USP9X -0.248 | UniProt O00487 -0.0834 | UniProt O00507 -0.666 | UniProt P51784 -0.255 | UniProt Q5T2D3 -0.0854 | UniProt Q8TE49 -0.515 | UniProt Q9P2H5 -0.57 | UniProt Q9UGI0 -0.691 | YOD1 -0.434
